Bioassay records as filed in PubChem.
Cruzain Triton = qHTS Assay for Promiscuous and Specific Inhibitors of Cruzain (with detergent); Cruzipain (Trypanosoma cruzi), P25779; purified cruzain, Z-FR-AMC fluorescence, 0.01% Triton; Potency, µM, inactives show max response, negative = inhibition, most hits filed as inhibitors; actives 0.43% (n = 200,000);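 further: plate controls were neutral wells for no effect and buffer without enzyme for full effect; nearly all actives have a fitted effect of over 40% in size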
Target sequence (P25779 123-467 limits assumed): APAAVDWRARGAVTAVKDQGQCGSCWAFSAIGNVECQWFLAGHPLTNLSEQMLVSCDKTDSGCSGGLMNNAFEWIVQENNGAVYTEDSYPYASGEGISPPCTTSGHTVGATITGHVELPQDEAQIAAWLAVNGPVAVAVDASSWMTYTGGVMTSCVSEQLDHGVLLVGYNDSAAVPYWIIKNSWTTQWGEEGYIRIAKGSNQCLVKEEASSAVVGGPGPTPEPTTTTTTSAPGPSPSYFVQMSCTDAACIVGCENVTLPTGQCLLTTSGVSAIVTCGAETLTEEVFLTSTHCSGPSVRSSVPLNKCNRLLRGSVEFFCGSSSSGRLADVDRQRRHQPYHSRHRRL
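Compounds were screened in titration against cruzain (1.5 nM) with 0.01% Triton X-100 to counter colloidal aggregation. Activity was the AMC fluorescence increase over 60 s after adding 2 uM Z-FR-AMC at pH 5.5.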
NS1 inh = qHTS Assay for Inhibitors of Influenza NS1 Protein Function; Potency, µM (highest dose often 46.1 µM), inactives show top-dose activity, positive = more growth; actives 0.4% (n = 270,000); calls by dose curve; further: actives are rising curves; nearly all actives have a fitted effect of over 50% in size
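In this qHTS, NS1 from influenza A is expressed in budding yeast, where it slows growth. Cells are switched from glucose to 2% galactose medium (pH 6.0, -URA), treated with compound, and growth recovery is read at OD600.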
Cruzain inh noDet = qHTS Assay for Promiscuous and Specific Inhibitors of Cruzain (without detergent) | actives 2.3% (n = 200,000) | purified cruzain, Z-FR-AMC fluorescence, no detergent | Potency, µM, inactives show max response, negative = inhibition, hits mostly inhibitors;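 further: plate controls were enzyme without inhibitor for no effect and buffer without enzyme for full effect; nearly all actives have a fitted effect of over 40% in size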
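Detergent-free condition (0.00005% Triton X-100) in acetate buffer pH 5.5 with DTT. 1.5 nM enzyme and compound were pre-mixed 15 min, then 2 uM Z-FR-AMC substrate added; reaction progress from fluorescence change between first and third reads (60 s).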
Numbers without * were called inactive; ? = inconclusive; . = no result shown. The entries come from a sample that favours hits as a whole. Unless noted, the call rests on the fitted dose curve; in most records, active means well fitted curve in the direction sought with a large enough effect; inconclusive means small, poorly fitted or top-dose-only effect, or another doubt; inactive means no such curve, though single readings can be large; an effect the other way counts as inactive or inconclusive. Potency means the concentration at half of the fitted maximal effect.

SMILES	Cruzain Triton	NS1 inh	Cruzain inh noDet
CCOC(=O)CSc1nc(-c2ccc(OC)cc2)cc(C(F)(F)F)c1C#N	-3.0%	.	-3.2%
COc1cc2nc(NC(=O)c3ccc(S(=O)(=O)N4CCc5ccccc54)cc3)sc2cc1OC	-2.0%	.	-28.4%
COc1ccc(/C=C/C(=O)Oc2cccc(/C=N/NC(=O)c3cccc(F)c3)c2)cc1	0.6%	8.2%	?
COc1ccc(NC(=O)C2CCN(S(=O)(=O)c3c(C)noc3/C=C/c3cccs3)CC2)cc1Cl	-3.5%	.	10µM*
Cc1c(Cl)cccc1-n1c(SCC(=O)NCc2ccccc2)nc2n[nH]c(C)c2c1=N	-1.4%	.	6.6%
Cc1ccc(CNC(=O)/C=C/c2c(Cl)cccc2Cl)cc1	-0.1%	11.2%	25.1µM*
O=C(Nc1ncccc1O)c1cccc(S(=O)(=O)N2CCc3ccccc32)c1	-2.9%	-204.4%	-6.2%
CCC(CC)C(=O)N1CCc2cc(OC)c(OC)cc2C1COc1ccc(C(=O)OC)cc1 (stereo not drawn)	1.2%	.	?
CC(C)C(=O)Nc1ccc2nc(SCC(=O)N3CCCC3)sc2c1	-3.6%	.	-6.3%
Cc1cccc(C(=O)Nc2ccc(C(=O)/C=C/c3cccnc3)cc2)c1	-13.3%	-26.2%	?
CC1(C)O[C@@H]2O[C@H]([C@@H]3COC(C)(C)O3)[C@H](N)[C@H]2O1	2.2%	-0.7%	3.0%
CCc1ccc(S(=O)(=O)c2cnc(SCC(=O)Nc3ccc(OC)cc3OC)[nH]c2=O)cc1	-22.1%	.	15.9%
Cc1c(Cl)cccc1-n1ncc(C(=O)Nc2ccc(Br)cc2F)c1C1CCNCC1	-11.7%	.	-11.9%
Cc1ccc(NC(=O)C2CCN(S(=O)(=O)c3c(C)noc3/C=C/c3cccs3)CC2)cc1F	-1.7%	.	?
NCCSS(=O)(=O)CCN	3.2%	3.5%	3.9%
N#Cc1c(NC(=O)CSc2ncnc3sccc23)oc(-c2ccco2)c1-c1ccco1	-11.6%	3.6%	25.1µM*
COc1ccc(/C=C\c2onc(C)c2S(=O)(=O)N2CCC(C(=O)Nc3cccc(C)c3C)CC2)cc1	-2.5%	.	-20.0%
CCOCCCNC(=O)c1c(NC(=O)c2cc(=O)c3cc(C)c(C)cc3o2)sc2c1CCC2	2.4%	.	-4.9%
CCCCC/C=C\C\C=C/C=C/C=C/[C@@H](SCC(N)C(=O)NCC(=O)O)[C@@H](O)CCCC(=O)O (stereo partly drawn)	4.4%	.	0.9%
Fc1ccc(-n2ncc3c(Nc4ccc(Oc5ccc(Cl)cc5)cc4)ncnc32)cc1	-0.3%	.	-4.4%
CCOc1ccc(NC(=O)Cn2c(=O)n(Cc3nc(-c4ccccc4)no3)c(=O)c3cc4c(cc32)OCO4)cc1	-1.9%	.	-16.6%
Cc1ccc2nc(/N=C(\N)NC(=O)N3c4ccccc4Sc4ccccc43)nc(C)c2c1	-4.0%	-7.6%	?
CC1CCC(NC(=O)c2ccc3c(c2)N(Cc2ccccc2F)C(=O)c2ccccc2S3=O)CC1 (stereo not drawn)	2.0%	.	-25.7%
O=C(c1ccco1)N1CCC[C@@]2(CCN(c3cccc(-c4ccccc4)c3)C2)C1	-1.1%	.	6.0%
C=Cc1ccc(COc2ccc3oc(-c4ccccc4)c(C(=O)OCC)c3c2)cc1	-5.8%	.	31.6µM*
SMILES	Cruzain Triton	NS1 inh	Cruzain inh noDet
O=C(Nc1nc2c(Cl)cccc2s1)c1ccc(S(=O)(=O)N2CCc3ccccc32)cc1	-2.1%	.	3.16µM*
FC(F)(F)c1ccccc1-c1nccc(-n2ccnc2)n1	10.0%	.	9.3%
O=C(Oc1ccccc1)N1CCC[C@@]2(CCN(c3ccccc3)C2)C1	-1.8%	.	-21.8%
CCOC(=O)c1c(-c2ccccc2)oc2ccc(NS(=O)(=O)c3ccc(C)cc3C)cc12	-1.3%	.	15.8µM*
Cc1ccc(-c2csc(NC(=O)c3ccc(S(=O)(=O)N4CCc5ccccc54)cc3)n2)cc1	0.7%	7.2%	5.01µM*
O=[N+]([O-])c1ccc(/C=N\N2CCN(c3ccc(Cl)cc3)CC2)cc1	3.2%	1.9%	15.8µM*
Cc1ccc(S(=O)(=O)NCCc2nnc3ccc(SCc4ccc(F)cc4)nn23)cc1	-7.6%	.	?
Cc1ccc(CNC(=O)/C=C/c2ccccc2Cl)cc1	0.4%	-5.9%	-2.2%
O=C(NCCN1CCCCC1)c1ccc(Cn2c(SCc3ccc(F)cc3)nc3cccnc32)cc1	-6.8%	.	-1.5%
Cc1nc(C)c(C(=O)C2=C(O)C(=O)N(CCN(C)C)C2c2cccs2)s1 (stereo not drawn)	0.8%	5.8%	-6.7%
Cc1noc(/C=C/c2cccs2)c1S(=O)(=O)N1CCC(C(=O)Nc2ccc(F)c(Cl)c2)CC1	-2.4%	.	?
CCc1ccc(CN(Cc2ccco2)c2cnc(S(C)(=O)=O)nc2C(=O)Nc2ccc(C)c(Cl)c2)cc1	-1.2%	.	?
COc1ccc(-c2noc(-c3ccc(N4CCCCC4C)c([N+](=O)[O-])c3)n2)cc1OC (stereo not drawn)	1.5%	.	17.4%
CCOC(=O)c1c(-c2ccc(C)cc2)csc1NC(=O)c1cc2ccccc2oc1=O	-0.4%	-142.1%	-6.6%
CSc1cc(-c2ccc(Cl)cc2)n(Cc2ccccc2)c(=O)c1C#N	1.4%	3.7%	25.1µM*
CC(C)(C)c1ccc(CN(Cc2ccco2)c2cnc(S(C)(=O)=O)nc2C(=O)Nc2ccc(F)cc2)cc1	-3.6%	.	7.94µM*
CSc1cc(-c2ccccc2)[nH]c(=O)c1C#N	.	3.5%	.
Cc1ccc(NC(=O)c2c3c(nc4ccccc24)C(=O)N(C2CCCCC2)C3)cc1F	-3.5%	.	-8.5%
Cc1ccc(Cl)cc1-n1ncc2c(Nc3cccc(C)c3C)ncnc21	-8.6%	.	5.8%
Cc1ccc(C(=O)CN2/C(=C(\O)c3ccccc3)C(=O)c3ccccc3S2(=O)=O)c(C)c1	0.0%	-22.7%	25.1µM*
COCCn1c(=O)c(-c2cn(C)c3ccccc23)nc2cnc(Oc3cccc(Cl)c3)nc21	1.0%	.	14.1%
O=C(CSc1ncc(CO)n1Cc1ccccc1)Nc1ccc(C(F)(F)F)cc1	-8.9%	.	8.4%
Cc1nc2ncnn2c(C)c1CCC(=O)NCc1ccccc1Cl	1.6%	.	6.0%
CCOC(=O)Cn1c(-c2ccccc2)cc(SC)c(C#N)c1=O	.	1.2%	.
Cc1ccc(C(=O)CN2C(=O)c3ccccc3S2(=O)=O)cc1	.	2.2%	.
SMILES	Cruzain Triton	NS1 inh	Cruzain inh noDet
O=c1[nH]c(=O)n(CCc2ccc(F)cc2)c(O)c1C=NCc1ccc2c(c1)OCO2	12.6µM*	-1.7%	?
COC(=O)c1cccc(Cn2c(Cl)c(/C=N/Nc3ccccc3C)sc2=O)c1	-8.6%	-5.0%	12.6µM*
CCSc1n[nH]c2nc3c(c(=O)n12)C1(CCCC1)Cc1ccccc1-3	2.4%	20.0%	?
COc1ccc(/C=N/NC(=O)c2ccc(CN3c4cccc5cccc(c45)S3(=O)=O)cc2)cc1	-9.2%	?	15.8µM*
CCCC[N+](=O)[O-]	11.8%	.	0.6%
C/C(=N\N1CCN(c2ccc(Cl)cc2)CC1)c1cccc([N+](=O)[O-])c1	.	6.1%	.
COc1cc(NC(=O)C2CCN(S(=O)(=O)c3c(C)noc3/C=C/c3cccs3)CC2)cc(OC)c1	-2.5%	.	15.8µM*
Cc1sc(NC(=O)c2cc3ccccc3oc2=O)c(C(=O)OC(C)C)c1-c1ccccc1	-0.6%	?	3.16µM*
c1ccc(Cn2nnc3c(Nc4ccc5c(c4)OCO5)nc(C4CC4)nc32)cc1	-2.1%	11.0%	15.8µM*
